Measured values as given in PubChem BioAssay (NCATS).
Results filed as inconclusive are left out. The source made the active and inactive calls. The call rests on the fitted dose curve; in most records, active means well fitted curve in the direction sought with a large enough effect; inconclusive means small, poorly fitted or top-dose-only effect, or another doubt; inactive means no such curve, though single readings can be large; an effect the other way counts as inactive or inconclusive.
Potency means the concentration at half of the fitted maximal effect.

Assay: Confirmatory screen GU Rhodamine qHTS for Zika virus inhibitors qHTS (AID 1347157); further: nearly all actives have a fitted effect of over 70% in size
Conditions: purified enzyme assay, Rhodamine110 substrate fluorescence, 15 min; series mostly up to 114 µM
Summary of the method: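 Buffer 10 mM Tris-HCl pH 8.0, 0.01% Tween 20. Unlinked protease 25 nM; compound preincubation 15 min, RT, protected from light. Substrate Rhod110, 1.5 microM; ~15% conversion in 15 min.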
With `COc1ccc2nccc(C(=O)CC[C@@H]3CCN(CC#Cc4cc(F)cc(F)c4F)C[C@@H]3C(=O)O)c2c1` the Potency was 39.3 µM (active).
With `Oc1cccc(-c2c3nc(c(-c4cccc(O)c4)c4ccc([nH]4)c(-c4cccc(O)c4)c4nc(c(-c5cccc(O)c5)c5ccc2[nH]5)CC4)C=C3)c1` the Potency was 22.4 µM (active).
In the case of `O=C(Nc1ccc(-c2ccc(Cl)c(Cl)c2)cc1)C1=C(O)c2ccccc2S(=O)(=O)N1`, the Potency was 2.48 µM (active).
With `Cc1noc(-c2ccc(-c3ccc(CC(=O)O)cc3)cc2)c1NC(=O)O[C@H](C)c1ccccc1Cl` the Potency was 5.55 µM (active).
In the case of `CCC(C)/C=C(C)/C=C/C1=CC2=CC(=O)C3(C)OC(C)(O)C(C(=O)OC)C3C2=CO1` (configuration not stated), the Potency was 19.2 µM (active).
With `CC(O)(C(=O)O)C1CCC2(C)C1CCC1(C)C2CCC2C3(C)CCC(O)C(C)(COC4OC(CO)C(O)C(O)C4O)C3CCC21C` (configuration not stated) the Potency was 13.1 µM (active).
For `C[C@H]1CO[C@@H]2Cn3cc(C(=O)NCc4ccc(F)cc4F)c(=O)c(O)c3C(=O)N12`, the Potency was “inactive”.
With `COc1cc(C(=O)O)ccc1NC(=O)C1NC(CC(C)(C)C)C(C#N)(c2ccc(Cl)cc2F)C1c1cccc(Cl)c1F` (configuration not stated) the Potency was 4.41 µM (active).
For `CCCCCc1ccc(/C=C/C(=O)Nc2cc(Cl)ccc2C(=O)O)cc1`, the Potency was 1.75 µM (active).
For `CCCCCCCOc1cc2c(cc1/C(C)=C/c1ccc(C(=O)O)cc1)C(C)(C)CCS2(=O)=O`, the Potency was 1.97 µM (active).
In the case of `Cc1cc(C)c2c(c1)C(N(Cc1cc(C(F)(F)F)cc(C(F)(F)F)c1)c1nnn(C)n1)CCCN2CC1CCC(C(=O)O)CC1` (configuration not stated), the Potency was 8.79 µM (active).

Assay: ZIKV-mCherry secondary qHTS for Zika virus inhibitors (AID 1347158)
Conditions: Vero cells, ZIKV-mCherry infection imaging, 48-72 h; series mostly up to 49.2 µM
Summary of the method: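 This orthogonal imaging screen measured ZIKV-mCherry infection of Vero cells exposed to compound, MOI 1, 48-72 h. Percent infection came from segmented nuclei scored mCherry-positive above 3 SD of negative controls.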
With `O=C(Nc1ccc(/C=C/c2ccc(NC(=O)c3cc(S(=O)(=O)O)c4cccnc4c3O)cc2S(=O)(=O)O)c(S(=O)(=O)O)c1)c1cc(S(=O)(=O)O)c2cccnc2c1O` the Potency was “inactive”.
With `N#Cc1ccc(N2N=C3c4ccc(C(=O)O)cc4CC[C@@H]3[C@@H]2C2CCCC2)cc1Cl` the Potency was 2.51 µM (active).
For `CC#C[C@@H](CC(=O)O)c1ccc(OCc2ccc(CN3CCC4(C=Cc5ccccc54)CC3)s2)cc1`, the Potency was “inactive”.
In the case of `O=C(O)c1ccc(N2C(=O)/C(=C/c3ccc(-c4ccc([N+](=O)[O-])cc4)o3)C=C2c2ccccc2)cc1`, the Potency was “inactive”.
With `Oc1cccc(-c2c3nc(c(-c4cccc(O)c4)c4ccc([nH]4)c(-c4cccc(O)c4)c4nc(c(-c5cccc(O)c5)c5ccc2[nH]5)CC4)C=C3)c1` the Potency was “inactive”.
In the case of `Cc1cc(C)c2c(c1)C(N(Cc1cc(C(F)(F)F)cc(C(F)(F)F)c1)c1nnn(C)n1)CCCN2CC1CCC(C(=O)O)CC1` (configuration not stated), the Potency was “inactive”.
